A number with no mark means an inactive call.
Tested on: Plasmodium falciparum NF54-HGL (transmission to Anopheles stephensi)
Assay: percentage of barcode signal found in uninfected mosquitoes (transmission-blocking activity); higher = stronger blocking of transmission to mosquito, active = 80 or more
Conditions: 10 µM; gametocyte preincubation time 24 h; readout time post-feed 8 days
Protocol: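 The mixture was fed to Anopheles stephensi in 96-well plates as blood meals tagged with DNA-barcoded Asaia bacteria. Eight days later, mosquitoes were classed infected or uninfected by luminescence (mean + 5 SD of unfed controls). Barcodes were quantified by Luminex MagPlex-TAG in the pooled uninfected and infected Asaia cultures, background-corrected, and the score is % of barcode signal in uninfected mosquitoes = 100*Iu/(Iu+Ii).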

Structure (SMILES) | percentage of barcode signal found in uninfected mosquitoes
COc1ccc(OC(C)C(=O)Nc2ccc(Cl)cc2C)cc1 (configuration not stated) | -0.09%
COc1nc2ccc(Br)cc2cc1[C@@H](c1ccccc1)[C@@](O)(CCN(C)C)c1cccc2ccccc12 | -3.2%
O=C(c1[nH]nc2c1CCCC2)N1CCN(Cc2ccc3c(c2)OCO3)CC1 | 9.05%
Cc1cccnc1NC(=O)c1cccc(OCc2c(C)noc2C)c1 | -2.5%
O=C(CCC1CCCCC1)Nc1cccc(-c2nnc(-c3ccco3)o2)c1 | 67.5%
CN(C)CCNC(=O)N1CCCN(c2ncnc3cc(-c4ccccc4)sc23)CC1 | 34.3%
COc1ccc(C2CC(c3cccs3)=NN2C(=O)c2ccco2)cc1OC (configuration not stated) | 57.1%
CC(C)N=c1cc2n(-c3ccc(Cl)cc3)c3ccccc3nc-2cc1Nc1ccc(Cl)cc1 | 99.3% (active)
Cc1ccc(Oc2ccc(NC(=O)CNc3ccccc3N3CCCC3=O)cc2)cc1 | 53.3%
Nc1nccc2ccc(-c3ccc4nccn4c3)cc12 | 92.9% (active)
COc1ccc(-c2onc(C(F)(F)F)c2-c2ccc(Cl)cc2)c(O)c1 | 25.2%
Cc1cc(C(=O)Nc2ccc(-c3ccccc3)cc2)no1 | 64%
Cc1ccc2c(c1C)NC(=O)C21NN=C(c2ccccc2)S1 (configuration not stated) | 77%
Nc1ncnc2c1ncn2C[C@@H](O)[C@@H](O)C(=O)O | 39.9%
CS(=O)(=O)c1ccccc1C(=O)N(Cc1ccccc1)c1ccccc1 | 5.09%
Cc1nc(-c2cccc(NCc3ccccc3)c2)[nH]c1C | 2.32%
CCC(=O)Nc1ccccc1C(=O)Nc1ccccn1 | 50%
Cc1nn2c(=O)c3c([nH]c2c1-c1ccc(Cl)cc1)CCCC3 | 40.4%

Same assay, conditions: 20 µM; gametocyte preincubation time 24 h; readout time post-feed 8 days

Structure (SMILES) | percentage of barcode signal found in uninfected mosquitoes
Cn1ccnc1CNCCS(=O)(=O)c1cccc(Nc2ccc(-c3cccc(F)c3)cn2)c1 | 0.967%
NCCC(O)C(=O)N[C@@H]1C[C@H](N)[C@@H](OC2O[C@H](CN)[C@@H](O)[C@H](O)[C@H]2O)[C@H](O)C1OC1O[C@H](CO)[C@@H](O)[C@H](N)[C@H]1O (some centres not stated) | 37.6%
c1ccc2c(c1)CN(CC1CC1)CC1(CCN(Cc3c[nH]c4cnccc34)CC1)O2 | 30.7%
Nc1nccc2ccc(Oc3ccncc3)cc12 | 37.6%
c1ccc(C[C@@H]2CN(c3nccc(Oc4ccc(-n5ccnc5)cc4)n3)CCN2)cc1 | 35.3%
CC1(C)Cc2c(c(N3CCOCC3)nc3snc(Br)c23)CO1 | 97% (active)
c1ccc(Oc2ccc(-c3cc(N4CCNCC4)[nH]n3)cc2)cc1 | 27.2%
Clc1ccc(-n2cc(COc3ccnc4ccccc34)nn2)cc1 | 34.4%
CCc1ccc([C@@H]2C[C@H](C(F)(F)F)n3ncc(C(=O)NCc4ccc(OC)cc4)c3N2)cc1 | 8.67%
CCc1ccccc1-n1c(C)cn2c3c(=O)n(C(C(=O)OC)C(C)C)c(=O)n(C)c3nc12 (configuration not stated) | 54.1%
COc1ccc(C(=N)N)cc1-c1cn(-c2ccc(C(=N)N)cc2)nn1 | 2.56%
CC(c1cc(Cl)cc(Cl)c1)N(C)c1ncc2c(N)nc(N)nc2n1 (configuration not stated) | 0.441%
O=C(N[C@H](Cc1ccccc1)C(=O)Nc1ccccc1N1CCOCC1)c1cccs1 | 13.5%
Nc1ccc(C(=O)Nc2ccc(-c3nc4ccccc4o3)cc2)cc1 | -0.842%
CC(C)(C)C(=O)N(CCCCCCN1C[C@H](O)[C@@H](O)[C@H](O)[C@H]1CO)C1CCCCCC1 | 17%
OCc1ccc(-c2cncc(Nc3cccc(Cl)c3)c2)cc1 | 4.28%
COc1ccc2nc(C)cc(OCC(=O)NCc3ccccc3)c2c1 | 2.14%
Cc1cnc(N2CCN[C@@H](Cc3ccccc3)C2)nc1Oc1ccc(-n2ccnc2)cc1 | 87% (active)
CNc1cc(C)nc(C2CN(C(=O)c3n[nH]c4ccccc34)CCO2)c1 (configuration not stated) | 35.5%

— the supplement of paper PMC8726507
